For 9 compounds, growth results are on record in PubChem BioAssay (NCI).

Common to all, as to assay: NCI-60 one-dose screen, 48 h (100 = growth as untreated, 0 = no growth, -100 = all killed)
What all share (conditions): 10 µM unless noted

Assay [1] has as its system SR leukemia.
Assay [2] has as its system RPMI-8226 leukemia.
Assay [3] concerns OVCAR-8 ovarian.
The test system of assay [4] is OVCAR-5 ovarian.
Assay [5] relates to OVCAR-4 ovarian.
For assay [6], the system named is SK-OV-3 ovarian.
Assay [7] relates to IGROV1 ovarian.
Assay [8] deals with HS 578T breast.
The subject of assay [9] is NCI/ADR-RES ovarian.
In assay [10] the test system is T-47D breast.
Assay [11] relates to BT-549 breast.
For assay [12], the system named is MDA-MB-435 melanoma.
For assay [13], the system named is SW-620 colon.
Assay [14] has as its system MCF7 breast.
The test system of assay [15] is HCT-116 colon.
Assay [16] has as its system HCC-2998 colon.
Assay [17] deals with KM12 colon.
The subject of assay [18] is OVCAR-3 ovarian.

Compounds without any hit were thinned out: in the full panel of roughly 83,000, 20% have a hit.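 Treatment: one concentration, 48 hours, 96-well format. Scoring: percent growth, with anything below 10 considered active.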 Values without a mark were called inactive. Active and inactive are the calls of the source.

Take `CN1CCN(c2nc(-c3cccc4ccccc34)nc3sc4c(c23)CCCCCC4)CC1`: the growth in assay [1] is 47.1%; in assay [2] it was 79.3%; in assay [3], 93%; in assay [4], 90.2%; in assay [5] it was 83.8%; in [6], 89.2%. The growth in assay [7] is 72.6%; in assay [8], 86.1%; in [9], 87.4%; in assay [10], 67.2%; in assay [11], 91.9%; in assay [12], 93.3%. The growth in assay [13] is 83.8%; in assay [14], 68.2%; in assay [15], 67.9%; in assay [16] it was 95.8%; in assay [17], 98.8%.

On to `CN(C)c1ccc(-c2ccc(-c3ccc(C(=N)N)c(F)c3)s2)cc1`, for which the growth is 1.32% (active) in [1]; -52.6% (active) in assay [2]; -26.4% (active) in assay [3]; -89.2% (active) in assay [4]; -85.1% (active) in assay [5]; -84% (active) in assay [7]. In addition, the growth in [18] was -88.2% (active); in assay [8], 102%; in assay [9], -49.2% (active); in assay [10], -60.3% (active); in assay [11] it was 95.7%; in [12], -95.4% (active). The growth in [13] was -75% (active); in assay [14], -69.7% (active); in [15], -89.3% (active); in [16], -95.4% (active); in assay [17], -87.9% (active).

For the compound `C=C(C)[C@@H]1CC[C@]2(C(=O)N3CCCNCC3)CC[C@]3(C)[C@H](CC[C@@H]4[C@@]5(C)CCC(=O)C(C)(C)[C@@H]5CC[C@]43C)[C@@H]12`, the growth is 8.04% (active) in assay [1]; 92% in [2]; 95.6% in [3]; 106% in assay [4]; 92.3% in assay [5]; 106% in assay [6]. Also, the growth is 93.6% in assay [7]; 98.8% in [18]; 94.2% in assay [8]; 83.9% in assay [10]; 93.6% in assay [11]; 95.5% in assay [12]. Besides, the growth is 93.5% in assay [13]; 91.4% in assay [14]; 71.6% in assay [15]; 103% in assay [16]; 98.7% in [17].

`Nc1c2c(nc3ccc(Br)cc13)CC(c1ccccc1)CC2=O` (stereo not given): the growth in assay [1] was 27.1%; in assay [2], 17.8%; in assay [3], 44.7%; in assay [4], 49.2%; in assay [5], 68.7%; in [6] it was 63.6%. Besides, the growth in [7] is 36.7%; in assay [18], 14.7%; in assay [8], 30.9%; in assay [10] it was 43.1%; in [11] it was 42.9%; in assay [12], -43.4% (active). The growth is 26.1% in [13]; 21.1% in assay [14]; 31.9% in assay [15]; 62.9% in assay [16]; 24.7% in assay [17].

On to `O=C(/C=C\c1ccc2c(c1)OCO2)/C=C/c1ccc2c(c1)OCO2`, for which the growth was 10.5% in assay [1]; -9.97% (active) in [2]; 101% in [3]; 108% in assay [4]; 84.9% in assay [5]; 92% in [6]. Further, the growth is 88.9% in [7]; 69.5% in [18]; 92.1% in [9]; 75.6% in assay [10]; 67.2% in [11]; 17% in [12]. The growth is 13.2% in assay [14], -12.5% (active) in [15], 41.4% in [16] and 8.55% (active) in assay [17].

`Cc1ccc(S(=O)(=O)Nc2ccc(-c3cc(-c4cccc(F)c4)c(C#N)c(N)n3)cc2)cc1`: the growth was 8.01% (active) in assay [1]; -3.27% (active) in assay [2]; 7.02% (active) in assay [3]; 45.5% in assay [4]; -63.4% (active) in assay [5]; 71.8% in assay [6]. The growth in [7] is -66.3% (active); in [18], -79.4% (active); in assay [8], 31.4%; in [10] it was -27.2% (active); in [11], 7.45% (active); in assay [12], 19.6%. Besides, the growth in [14] was 11.3%; in assay [15], -73.2% (active); in [16] it was 39.7%; in assay [17], 46.7%.

With `C/C(=N/NC(N)=S)C(=O)O`, the growth was 90% in assay [1]; 75.2% in assay [2]; 71.2% in [3]; 91.1% in [4]; 85.5% in assay [5]; 107% in [6]. For the same compound, the growth was 56.7% in [7]; 77% in assay [18]; 65.3% in assay [9]; 28.6% in assay [10]; 102% in assay [11]; 85.8% in assay [12]. In addition, the growth in assay [13] is 77.6%; in assay [14], 26.2%; in assay [15] it was 10.6%; in assay [16] it was 94.3%; in assay [17], 109%.

In the case of `Nc1ccc(Br)cn1`, the growth in [1] was 98.9%; in assay [2], 101%; in [3], 102%; in assay [4], 93%; in [5], 101%; in assay [6], 103%. The growth in [7] was 110%; in [8] it was 99.5%; in assay [9], 103%; in assay [10] it was 98.7%; in [11], 94.7%; in [12] it was 113%. Further, the growth in assay [13] is 104%; in [14], 110%; in assay [15] it was 96.4%; in assay [16] it was 98.1%.

With `NC(N)=N/N=C/c1ccc(-c2ccc(-c3ccc(Cl)cn3)s2)cc1`, the growth in assay [1] is 11.6%; in assay [2] it was 38.4%; in [3], 99.3%; in assay [4], 107%; in assay [5] it was 99.3%; in assay [7] it was 91.1%. Also, the growth in assay [18] is 85.9%; in [8], 92.3%; in [9], 50.8%; in [10], 91.2%; in assay [11], 98.8%; in assay [12], 98.5%. The growth in [13] was 2.46% (active); in assay [14] it was 42.8%; in [15], 50.2%; in [16], 98.4%; in [17] it was 14.8%.
